According to the supplement of paper PMC6555819:

Key:
Assay in all cases: PBM binding z-score (relative to random genomic background probes); higher = stronger binding; sequences stand for … in GC…GCGATTGACAGCGTAGAATGAAGG
[1] = tested on: RARb homodimer (NR concentration 270 nM)
Summary of the method: (§1)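 Binding z-scores were set against random background probes. The data came from custom Agilent 4×180K protein-binding microarrays carrying double-stranded probes with 34-nt variable regions, incubated 1 h with ligand-free nuclear receptor dimers. Partner-specific antibodies detected binding, and scanned fluorescence was regression-normalized.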

[2] = tested on: RARg:RXRa (NR concentration 270 nM, RXRa partner concentration 90 nM)
Summary of the method: as §1

[3] = tested on: RARg homodimer (NR concentration 270 nM)
Summary of the method: as §1

[4] = tested on: RXRa DBDmut IVT, anti-RXR (DBD mutation: RXRa K156A/R161A, NR concentration 90 nM)
Summary of the method: as §1

[5] = tested on: RXRa homodimer (NR concentration 180 nM)
Summary of the method: as §1

[6] = tested on: THRa:RXRa (NR concentration 90 nM, RXRa partner concentration 90 nM)
Summary of the method: as §1

[7] = tested on: THRa homodimer (NR concentration 90 nM)
Summary of the method: as §1

[8] = tested on: VDR homodimer (NR concentration 270 nM)
Summary of the method: as §1

[9] = tested on: VDR:RXRa (NR concentration 270 nM, RXRa partner concentration 90 nM)
Summary of the method: as §1

Sequence	PBM binding z-score [1]	PBM binding z-score [2]	PBM binding z-score [3]	PBM binding z-score [4]	PBM binding z-score [5]	PBM binding z-score [6]	PBM binding z-score [7]	PBM binding z-score [8]	PBM binding z-score [9]
CCTCGGAGGACACCAGGAGGTCAGAGCTGCCAGA	3.49	3.94	3.53	-0.302	2.11	2.93	1.37	1.13	–
CCTTACCGGTCAAGGTTATAGCACGGGTGGTACG	2.84	2.53	3.33	-0.447	1.46	1.74	0.941	0.853	–
TCTAGTTGGTCAAAGGCCACACACTCGAAATGCG	1.9	1.77	1.42	0.875	1.71	0.626	0.029	-0.00157	–
CGAACTAGGTCCCCAGGACAGTGAAGAGGTTGGA	-0.127	-0.281	-0.0988	-0.51	-0.31	0.965	0.258	-0.533	–
ATATGTAGGTTAGGGTCATTCCGAAAGTAGGGAA	3.13	3.89	2.85	2.61	5.22	4.18	3.01	3.59	–
ATATGTAGGTTAGGGTCATTCAGAAAGTAGGGAA	3.49	4.11	3.21	2.68	5.53	3.97	3.55	4.01	–
AGTCAAATTTCATCTAGGTAACGTAAGATATGCT	-0.24	-0.128	0.382	0.077	0.184	0.722	0.526	0.0484	–
TCGAGTAGGTTACGGGGGCATTCAAGGATGAAGA	2.13	3.22	2.33	1.68	2.9	4.28	1.06	2.77	–
CCTACTGGGCCAAAGGTCATTGACTCCAATGCTC	4.46	5.6	4.61	1.6	6.03	3.38	0.707	1.82	–
CTATGTAGGTTAAGGGGGTCATTCATTTTGAAAG	3.81	4.91	3.98	2.28	5.74	3.64	1.93	5.01	–
TCTCGGAGGACACGAAAGGTGAGAGCTCGACATC	2.24	1.64	1.99	0.659	0.812	2.51	0.549	-0.374	–
ATCAAAAGGTCGAAGGTGAGTATACCCACCCGAA	2.75	4.51	4.34	1.27	5.55	2.26	-0.268	0.86	–
GCTATTAGGTGAAAGGGCAACCGAATGATTCTCG	2.47	2.34	1.75	0.924	2.35	2.04	0.498	0.381	–
AGTCAAAGTTCAGCACGAGGTAACGTAAAGCACG	3.59	5.19	5.78	3.52	3.51	3.78	1.13	2.3	–
AAAATGAGGTTAAGATCAGGGAAACAGAATACAT	1.03	2.28	1.37	1.32	2.73	2.75	0.772	0.778	–
CTATCTAGGTTAAGGGGGTCATTCAGTTTGAAAG	3.94	5.18	4.36	2.55	5.74	3.91	2.14	7.21	–
TCGAGTAGGTTACGGGGGTATTCAGGGATGAAGA	1.58	2.08	1.62	1.44	2.06	2.99	1.08	1.21	–
CTCGAAAGGTCGTGGTCAGGTGAGTATACCAAAC	3.25	5.58	4.34	1.88	5.4	4.01	0.825	1.13	–
AATACAGGGACATCGTAGGCCAGAGTACGCACAG	0.605	0.131	0.818	0.223	-0.000453	1	0.426	0.53	–

Sequence	PBM binding z-score [1]	PBM binding z-score [2]	PBM binding z-score [3]	PBM binding z-score [4]	PBM binding z-score [5]	PBM binding z-score [6]	PBM binding z-score [7]	PBM binding z-score [8]	PBM binding z-score [9]
TCGAGTAGGTTACGGGGGCCTTCAGGGATGAAGA	1.03	1.81	1.33	0.49	1.47	1.95	0.405	0.302	–
CGAACTAGGTCACCAGGGCAGTGAAGAGGTTGGA	3.62	4.53	5.52	1.03	3.26	3.09	1.39	0.712	–
CCTGCTCGGTCAATGGTCAGCTAAAGCAGCTCGC	1.62	1.65	2.47	0.331	0.053	-0.136	-0.403	-0.799	–
CTATGTAGGTTATGGGGGTCATTCAGTTTGAAAG	4.1	5.57	4.08	2.33	6.38	3.9	2.67	6.69	–
ATATGTCGGTTAGGGTCATTCAGAAAGTAGGGAA	3.22	3.91	3.09	2.46	4.81	4.36	3.4	4.14	–
CTGAGTAGGTTACGAGGGGGCATTCAGTGCGAAT	2.18	3.13	2.47	1.46	1.72	3.67	0.778	3.31	–
TCTAGTTCGTCACGGAGGTCACACACGACGGGTA	4.28	4.52	4.04	2.51	4.68	3.67	2.73	3.58	–
TCTAGCTGGTCACGGAGGTCACACACGACGGGTA	4.17	4.88	5.01	0.665	5.01	3.67	2.27	2.72	–
CATACACGGTCAGCTAGGCCAGAGTAGGGACGGC	1.5	1.24	2.04	-0.438	0.355	0.226	-0.129	-0.286	–
TCGACTAGGTTACGGGGGCATTCAGGGATGAAGA	2.54	3.66	3.14	2.55	2.88	4.1	1.91	3.72	–
GGAACGGGGGCAAGTTGATAGCAGAGTTTGATGG	2.35	3.33	3.16	3.37	2.6	2.51	1.27	4.04	–
CCGACGGGGGCAGAAAGGTTACCATACCATCCGG	3.29	4.2	3.58	1.16	3.31	2.99	0.6	2.21	–
TTACCAAGGTAAAAGGTCGTTGATGCACGCCTTG	2.14	2.79	1.22	0.317	3.68	2.63	0.000698	1.44	–
CTATGTAGGTTAACGGGGTCATTCAGTTTGAAAG	4.24	5.11	3.74	3.05	6.78	4.44	2.55	7.5	–
CCTACTGGGCCAAAGGTCCTTGATTCCAATGCTC	0.379	0.102	-0.124	-0.459	0.121	-0.00931	-0.139	-0.217	–
CCTAGTTGGTCAGGAAGTCACACACCGGATATGA	1	0.765	0.857	0.171	0.568	0.226	0.522	0.457	–
GCTTACGGGTGAAAGGTTATAGCATGAATAGAAT	1.48	3.01	1.34	0.431	4.95	2.2	0.0422	-0.0188	–
CGAACTAGGTCACCAGGACAGTGGAGAGGTTGGA	3.32	4.53	5.51	1.04	3.27	3.34	1.78	0.74	–
TCGAGTAGGTTACGGGGGCATTCCGGGATGAAGA	2.02	3.36	2.56	1.49	2.87	3.7	0.954	2.67	–

Sequence	PBM binding z-score [1]	PBM binding z-score [2]	PBM binding z-score [3]	PBM binding z-score [4]	PBM binding z-score [5]	PBM binding z-score [6]	PBM binding z-score [7]	PBM binding z-score [8]	PBM binding z-score [9]
TCGAGCAGGTTACGGGGGCATTCAGGGATGAAGA	2.18	3.37	2.29	1.34	2.92	3.65	0.993	2.9	–
CGAACTAGGTCAAAGGACTGTGAAAGGCGACGTA	2.43	3.69	4.11	1.71	2.93	2.19	-0.114	-0.0761	–
CCTAGCAGGCCACGGTCACTCAAGCATTTCGCTT	1.74	0.739	1.19	0.229	0.221	0.45	0.288	-0.0513	–
CCTAGCCGGCCAATCTGGGTCACTCAAGGCTTGA	2.25	1.14	1.24	-0.259	0.623	3.15	0.859	0.329	–
CCGAGTAGGTTACGAGGGGGCAGTCAGTGCGAAT	2.02	2.81	2.42	0.582	1.55	3.29	0.478	1.68	–
ATATGTAGGTTAGCTGGAGTCATTCAGACTAGGC	0.259	0.523	0.683	-0.228	0.583	0.807	-0.355	-0.00881	–
CGAACTAGGTCACGAGGACAGTGAAGAGGTTGGA	3.75	4.91	5.66	1.48	3.85	3.84	2.61	0.957	–
TCGAGTAGGCTACGGGGGCATTCAGGGATGAAGA	1.01	1.2	0.904	0.682	1.13	3.63	0.228	2.66	–
CGAACGAGGTCAGAACAGGACAGTGAAGGATGAT	3.19	4.63	4.76	3	4.37	–	1.37	2.1	3.67
ATATGTAGGTTAGGGTCATTCGGAAAGTAGGGAA	3.62	4.07	3.15	2.51	5.06	4.16	3.3	4.24	–
TCGAGTAGGTTACGGGGGGATTCAGGGATGAAGA	1.73	2.76	2.33	2.47	2.04	3.42	1.85	2.02	–
TCGAGTAGGTTACGGGAGCATTCAGGGATGAAGA	-0.0117	0.484	0.553	-0.267	0.792	1.89	-0.885	-0.591	–
AGTCAAAGTTCATCAAGGTAACGTAAGATATGCT	3.86	5.57	5.96	4.57	4.81	3.8	1.23	4.97	–
CATAGTTGGTCAAGGTCACACACGCTATAGGTAC	4.31	4.62	4.62	2.04	4.73	4.18	4.02	3.8	–
CGTCCAAGGTCAATGTTAGGTCAGTGAAAGCATT	5.33	7.45	6.89	3.6	5.27	–	3.81	2.78	4.92
GCTGCTCGGTCAACTGATGGTCAGCTAAAGCTCG	2.15	2.42	3.21	-0.121	-0.0356	0.0227	-0.551	-0.439	–
CTATGTAGTTTAAGGGGGTCATTCAGTTTGAAAG	3.89	4.53	3.58	3.27	5.05	3.79	2.91	7.03	–
TCGAGTAGGTTTCGGGGGCATTCAGGGATGAAGA	1.5	2.01	1.38	1.48	1.5	3.54	1.69	3.56	–
CGAACTAGGTCAACGGACAGTGAAAGGCGACGTA	2.82	4.11	4.8	1.34	3.39	2.36	0.45	0.394	–
